# DT40 TDP1 no CPT: qHTS for Inhibitors of human tyrosyl-DNA phosphodiesterase 1 (TDP1): qHTS in cells in absence of CPT. DT40 Tdp1-/- hTDP1 cells, no CPT, ATP luminescence, 48 h. 420,000 tested, 15% active. AID 686978, 2013. Potency, µM (top dose mostly 46.2 µM), for inactives: at the top dose activity change, negative = growth inhibition, hits mostly inhibitors; also: potency is read from the fitted curve at half-maximal effect; nearly all actives have a fitted effect of over 55% in size
#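 A cellular qHTS used chicken DT40 cells lacking endogenous Tdp1 but carrying stably transfected human TDP1. Compounds were applied without camptothecin, and cell growth kinetics were judged by ATP-dependent luminescence after ≥48 hr.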
# HT1080-NT tox: kills 2HG-producing HT-1080-NT fibrosarcoma cells; HT-1080-NT fibrosarcoma viability, CellTiter-Glo ATP luminescence, 48 h; Potency, µM (titrated, usually from 46.1 µM), inactives show top-dose activity, negative = less viability, usual class: cytotoxic; 360,000 tested, 1.6% active; AID 686970;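 also: NT is the 2HG producing partner of a matched IDH1 knockdown line; potency is read from the fitted curve at half-maximal effect; 0% = DMSO-treated cells and -100% = media-only wells without cells; nearly all actives have a fitted effect of over 55% in size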
#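 750 cells/well, RPMI + 5% FBS; 2 h settle, compound pin-transfer, 48 h at 37 degrees C. CellTiter-Glo 10 min RT, luminescence. Normalized to DMSO and media-only wells.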
# DT40 TDP1 CPT: DT40-hTDP1 cell growth loss with CPT. AID 686979. 420,000 tested, 12% active. chicken DT40 Tdp1-/-;hTDP1 cells + 20 nM CPT, ATP luminescence, 48 h. Potency, µM (doses to about 46.2 µM), for inactives: at the top dose activity change, negative = growth inhibition, usual class: inhibitors; also: potency is read from the fitted curve at half-maximal effect; nearly all actives have a fitted effect of over 55% in size
#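 Chicken DT40 Tdp1-/- cells complemented with human TDP1, 400 cells/well, exposed to compounds plus 20 nM camptothecin for at least 48 h at 37 C; viability read as ATP content by CellTiter-Glo luminescence.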
# HT1080 IDH1KD tx: kills HT-1080 cells with IDH1 knockdown | HT-1080 IDH1 knockdown viability, ATP luminescence, 48 h | AID 686971 | Potency, µM (series often up to 46.1 µM), without a hit: at the top dose activity, negative = toxicity, hits mostly cytotoxic | 360,000 tested, 2% active;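 also: potency is read from the fitted curve at half-maximal effect; 0% = DMSO wells and -100% = cell-free medium wells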
#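 Knockdown cells (IDH1KD HT-1080) received compounds 2 h after plating at 750 cells/well and were kept 48 h at 37 °C in 5% FBS RPMI. A CellTiter-Glo luminescence read gave % activity for curve fitting.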
# IL-1B inflam inh: inhibitors of inflammasome signaling (IL-1 beta secretion); activity change, % at 57.5 µM; 360,000 tested, 4.7% active; THP-1 LPS/ATP IL-1B secretion, AlphaLISA, 16 h; hits give low values; in the data active = activity change below about -50%; inconclusive = mostly about -30% to -49%
#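 Secreted IL-1B measured by AlphaLISA bead assay after 16 h compound exposure of THP-1 cells; compounds (final up to 57.5 uM) added 1 h before LPS (250 ng/mL) and ATP (1.25 mM) stimulation; lower signal means less secretion.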
# uPA surface inh: blocks generation of uPA at the cell surface; Potency, µM (titrated, usually from 38.3 µM), for the others: at the top dose activity change, negative = inhibition, actives largely listed as inhibitors; 330,000 tested, 0.31% active; AID 540303; cell surface uPA generation assay, qHTS; active = well fitted inhibition curve with a large enough effect; inconclusive = small, poorly fitted or top-dose-only effect; inactive = no such curve, though single readings can be large or run the other way; tested in mouse RAW 264.7 cells; also: potency is read from the fitted curve at half-maximal effect; nearly all actives have a fitted effect of over 55% in size
# Active calls of the source: *; i = inactive; ? = inconclusive; . = no result given; [ ] = another dose, or the depositor's remark. Most compounds without a hit are left out; they make up all but 19% or so of the library. Unless noted, calls follow the shape of the dose curve; as a rule, active = well fitted curve in the direction sought with a large enough effect; inconclusive = small, poorly fitted or top-dose-only effect, or another doubt; inactive = no such curve, though single readings can be large; an effect the other way counts as inactive or inconclusive. Unless noted, % is scaled to controls: 0 for no effect and ±100 for the full control effect.
SMILES,DT40 TDP1 no CPT,HT1080-NT tox,DT40 TDP1 CPT,HT1080 IDH1KD tx,IL-1B inflam inh,uPA surface inh
N=c1oc2cc(O)ccc2cc1C(=O)Nc1ccc(Br)cc1,?,?,?,?,-89.9*,-5.9%
Cn1cccc1C(=O)NC(=O)COC(=O)c1ccc(S(C)(=O)=O)cc1,-5.9%,-0.1%,?,-1.1%,0.0,4.6%
COc1cccc(Nc2nc(-c3sc(NC(=O)c4ccccc4)nc3C)cs2)c1,20.6µM*,?,18.4µM*,-25.1%,-4.5,9.8%
Cc1csc(N/N=C/c2ccc([N+](=O)[O-])cc2)n1,?,?,-0.1%,?,-10.2,-2.3%
COC(=O)[C@]12CCCCC=C1N(Cc1cccc3ccccc13)C(=O)[C@H](CC(=O)NCc1ccccc1)C2,18.4µM*,?,?,?,?,.
CCCCCCCCN1C(=O)[C@H](CC(=O)NCc2cccc(C(F)(F)F)c2)C[C@@]2(C(=O)OCC)CCCC=C12,?,-27.0%,?,14.6µM*,-52.6*,.
C=CCn1c(NCCO)nc2c1c(=O)n(C)c(=O)n2C,?,3.9%,?,-1.5%,32.2,5.5%
Cn1c(=O)c2c(nc(N3CCCCCC3)n2CCSc2nc3ccccc3o2)n(C)c1=O,23.1µM*,-5.5%,7.31µM*,-1.7%,32.4,-3.9%
CSc1nc(Cl)c(C#N)c(-c2ccc(C)cc2)n1,?,-0.2%,9.2µM*,3.7%,8.1,-5.1%
CC(Cc1ccccc1)=NNc1ccc([N+](=O)[O-])cc1[N+](=O)[O-],7.31µM*,?,16.4µM*,-18.4%,-8.5,3.5%
COc1cccc(C(=O)COC(=O)c2cccs2)c1,-8.2%,1.3%,-1.6%,-1.6%,-24.4,-0.5%
O=C(c1nc[nH]c1C(=O)N1CCN(c2ccccc2)CC1)N1CCN(c2ccccc2)CC1,-7.8%,-22.4%,13µM*,1.2%,-6.9,-4.8%
Cc1oc2ccc(O)c(CN3CCN(C)CC3)c2c1C(=O)Nc1ccccc1,-8.7%,.,-29.1%,.,.,.
Cc1ccc(C(=O)Nc2ccc(-c3nc4ccccc4s3)c(O)c2)c(C)c1,?,.,10.3µM*,.,.,.
Cc1ccc(NC(=O)CSc2nc(-c3cccs3)nc3cc(=O)[nH]n23)cc1,1.9%,.,3.2%,.,.,.
O=C(Nc1ccccn1)c1cccc(S(=O)(=O)N2CCc3ccccc3C2)c1,?,-13.5%,-22.7%,-10.0%,-55.6*,-2.0%
COc1ccc(CN2CC(=O)N(c3ccccc3C)C2=S)cc1OC,?,-19.3%,-35.5%,-20.0%,21.7,-5.2%
O=C(NCCN1CCCC1)c1ccc2c(=O)n(CCc3ccccc3)c(=O)[nH]c2c1,29.1µM*,-0.3%,18.4µM*,-28.6%,50.8,-2.7%
COc1ccccc1NC(=O)CSc1nc2n[nH]c(C)c2c(=N)n1-c1ccccc1Cl,25.9µM*,-13.4%[9.24 µM],23.1µM*,?,-7.6,.
CCn1cc(CN2CCCC(CNS(=O)(=O)c3ccc(OC)cc3)C2)cn1 (centres undefined),2.0%,0.1%,1.1%,-10.7%,i,-0.3%
Cc1cc(-c2nnc(SCC(=O)Nc3nc(-c4ccccc4)cs3)o2)no1,?,-0.5%,14.6µM*,1.0%,9.9,-14.3%
O=C1c2ccc([N+](=O)[O-])cc2NC(c2ccco2)N1/N=C/c1ccco1 (centres undefined),18.4µM*,-9.5%,-26.4%,-13.0%,-20.6,-3.8%
C/C(=N/OC(=O)c1c(-c2ccccc2Cl)noc1C)c1cnccn1,?,-19.7%,-16.4%,-9.8%,3.8,-7.1%
Cc1cc2nn(-c3ccc(F)cc3)nc2cc1NC(=O)c1cccc2c(Cl)cccc12,?,.,2.91µM*,.,.,.
CCCc1ccc(-c2cc(C(=O)NCCc3ccc(S(N)(=O)=O)cc3)c3ccccc3n2)cc1,11.6µM*,?,14.6µM*,?,?,.
SMILES,DT40 TDP1 no CPT,HT1080-NT tox,DT40 TDP1 CPT,HT1080 IDH1KD tx,IL-1B inflam inh,uPA surface inh
CC(C)c1ccc(S(=O)(=O)/N=C2\C=C(NS(=O)(=O)c3ccccc3)C(=O)c3ccccc32)cc1,?,-27.1%,?,?,22.4,4.5%
COC(=O)C1CCN(C(=O)CSc2nc3ccc(OC)cc3[nH]2)CC1,-17.5%,8.5%,-0.7%,11.7%,-64.2*,3.9%
O=C(NCc1ccccc1)C(c1ccccc1)n1c(-c2ccccn2)nc2ccccc21 (centres undefined),-25.3%,-27.5%,-24.2%,?,-17.4,.
COc1ccc(N(C(=O)COc2ccccc2OC)S(=O)(=O)c2ccc(Cl)cc2)cc1,23.1µM*,.,16.4µM*,.,.,.
CC1(C)CC(=O)c2cc(C(=O)Nc3ccccc3Cl)c(=O)n(-c3ccc(Cl)cc3)c2C1,?,.,-16.9%,.,.,.
NC(Cc1c[nH]c2ccccc12)C(=O)O (centres undefined),?,.,-71.5%,.,.,.
COc1ccc(CNC(=O)CCC(=O)Nc2ccc(Cl)cc2)cc1,8.1%,-25.3%,0.2%,-19.5%,4.3,0.1%
COc1ccc(N(C)S(=O)(=O)c2cccc(C(=O)OCC(=O)Nc3cc(C)ccc3OC)c2)cc1,?,-1.3%,-6.4%,3.1%,-22.7,.
NNC(=O)c1cc(-c2cccs2)nc2ccccc12,?,-7.6%,?,?,3.5,-27.2%
COc1cccc(C2C(C(=O)Nc3ccc(Cl)cc3)=C(C)Nc3nc4ccccc4n32)c1 (centres undefined),-4.2%,.,20.6µM*,.,.,.
O=C(N/N=C/c1ccccc1F)c1csc2c1CCCC2,?,-4.1%,?,1.4%,-11.1,3.8%
CCOC(=O)C1(Cc2cccc(Cl)c2)CCCN(C(=O)C(C)(C)C)C1 (centres undefined),?,11.5%,?,-1.0%,-4.2,-0.4%

# High-throughput results from PubChem BioAssay.
